# Bioassay records from PubChem BioAssay.
# PvdQ inh = P. aeruginosa PvdQ acylase inhibitors, primary screen, biochemical, fluorescence, plate reader and imaging, single point; inhibition, % at 10 µM; 340,000 tested, 0.063% active; AID 488965, 2010; PvdQ acylase [Pseudomonas aeruginosa LESB58]; purified PvdQ acylase; in the data active = inhibition above about 30%, passing the limit was not always enough; inconclusive = no clear call, values can overlap the other calls;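 also: 0% = vehicle neutral wells and 100% = reference inhibitor wells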
# pCIP destab = p/CIP-EGFP fusion destabilizers, primary screen, fluorescence, F442A cells; decrease of EGFP signal, % at 10 µM; 16 h; 290,000 tested, 0.01% active; AID 1984, 2009;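 active = EGFP signal decrease of at least 30% at 10 µM or well 3 SD below plate mean, unless failing retest; inactive = the rest, including hits failing retest or dose response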
# HDAC3 inhib = HDAC3 deacetylase inhibitors, primary screen, biochemical, fluorescence, cell-free homogeneous; Histone deacetylase 3 (Homo sapiens), O15379; recombinant HDAC3, fluorogenic peptide/trypsin coupled; inhibition, % at 8.3 µM; 320,000 tested, 0.15% active; AID 2718, 2010; in the data active = inhibition above about 26%, passing the limit was not always enough; inconclusive = no clear call, values can overlap the other calls
# GASC-1 inh = inhibitors of GASC-1 histone demethylase, primary screen, biochemical, fluorescence, DELFIA europium. GST-JMJD2C(1-420) H3K9me3 demethylation. Lysine-specific demethylase 4C (Homo sapiens), Q9H3R0. 330,000 tested, 0.069% active. inhibition, % at 2.35 µM;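 active = more than half of a compound's replicate wells show inhibition beyond 50%, single wells judged on their own value; inconclusive = some, but no more than half, of replicates pass 50% inhibition; inactive = no replicate passes 50% inhibition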;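 also: signal counts dimethyl H3K9 product captured on neutravidin plate; 0% = median of DMSO wells and 100% = 0.3 times that DMSO median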
# PHOSPHO1 block = PubChem AID 1565; Phosphoethanolamine/phosphocholine phosphatase (Homo sapiens), Q8TCT1; inhibition, % at 13.3 µM; recombinant PHOSPHO1, absorbance phosphatase assay; 290,000 tested, 1.1% active; in the data active = inhibition above about 60%
# Target sequence (Q8TCT1 whole entry, looked up): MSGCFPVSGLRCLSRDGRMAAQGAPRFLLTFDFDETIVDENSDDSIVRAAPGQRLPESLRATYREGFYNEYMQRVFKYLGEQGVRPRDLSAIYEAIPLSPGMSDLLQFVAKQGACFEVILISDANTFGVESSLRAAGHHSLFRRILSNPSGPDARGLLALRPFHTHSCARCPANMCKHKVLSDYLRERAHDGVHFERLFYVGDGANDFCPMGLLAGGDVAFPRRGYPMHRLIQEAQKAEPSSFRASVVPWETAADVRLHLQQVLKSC
# SUMO Mot1 rescue = yeast Mot1-301 growth rescue at high temperature, primary screen, SUMOylation pathway inhibitor project, S. cerevisiae, ATP luminescence, 38.5C. S. cerevisiae Mot1-301 growth rescue; percent above DMSO median, 100 means doubled. growth rescue, % at 18.8 µM. 320,000 tested, 1% active. AID 2716, 2010;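 active = every valid replicate shows activation above 250% relative to neutral control wells; inactive = the rest, any valid replicate at or below 250%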;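 also: OY570 slx delta 5 strain wells were the positive control but not used for scaling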
# * marks the source's active call; other numbers are inactive results; ? = inconclusive; . = not tested or not shown. In the library only some 2.2% were active in any assay of this set; here they are far more common.
SMILES,PvdQ inh,pCIP destab,HDAC3 inhib,GASC-1 inh,PHOSPHO1 block,SUMO Mot1 rescue
N#Cc1cccc(NC(=O)CNC(=O)Cc2ccccc2)c1,2,-3,-1,-7,23,-13
CSCCC(NC(=O)c1cc(CC(C)C)oc1C)C(=O)O (centres undefined),-13,-2,9,8,53,-6
O=C(NCCNS(=O)(=O)c1ccccc1)c1cc(OCC(F)(F)F)ccc1OCC(F)(F)F,13,-8,-1,4,62*,.
CC(C(=O)NCc1ccccn1)c1ccc([N+](=O)[O-])cc1 (centres undefined),6,2,1,-11,34,8
COc1ccc(OC)c(-n2c(-c3cccc(C)c3)n[nH]c2=S)c1,16,-15,1,-2,-40,-1
Fc1ccc(-c2noc(C3CCN(Cc4cccnc4)CC3)n2)cc1,-7,3,6,4,-18,848*
COc1ccccc1NC(=O)CSc1nnc(-c2ccc(NC(C)=O)cc2)n1C,-17,9,11,-11,106*,3
O=C(O)c1ccc(N2CCOCC2)c(N2C(=O)C3C4C=CC(C4)C3C2=O)c1 (centres undefined),-17,-1,3,-4,62*,5
O=C(NC1CCCC1)c1cccc(Cl)c1,70*,-2,-4,-7,34,.
Cc1ccccc1-c1cc(C(=O)NCc2cccc(C(F)(F)F)c2)n(CC2CC(c3cccnc3)=NO2)n1 (centres undefined),-19,.,25*,.,.,10
Fc1ccc(/C=N/n2c(-c3cccs3)n[nH]c2=S)cc1,-14,-15,0,5,71*,58
Cc1ccc(C(=O)c2sc3nsc(C)c3c2N)cc1,-7,3,5,2,98*,-3
COc1ccc(C(=O)Nc2ccc(C3CC3(Cl)Cl)cc2)cc1 (centres undefined),-9,-3,3,0,71*,13
CCC(C(=O)OCC(=O)N(CC)c1c(N)n(Cc2ccccc2)c(=O)[nH]c1=O)c1ccccc1 (centres undefined),-4,.,-3,0,.,15
O=[N+]([O-])c1cc(S(=O)(=O)N2CCCC2)ccc1O,3,-8,3,2,5,3
O=C(CCNC(=O)c1ccccc1Cl)Nc1nccs1,-16,2,7,3,18,118
Cc1cccc(/C(N)=N/OC(=O)CCCc2ccccc2)c1,-12,-9,-2,14,18,3
Clc1ccc(OCCSCc2nc3ccccc3[nH]2)cc1,-5,-8,-4,6,69*,10
N#Cc1nc(Cl)c(Cl)c(NN)c1Cl,8,4,3,-3,8,-2
CCn1c(-c2cc3ccccc3cc2O)n[nH]c1=S,14,2,-2,8,92*,1
CCn1c(O)c(C=Nc2ccccc2)oc1=S,-13,9,4,4,103*,7
COc1ccccc1CNS(=O)(=O)c1cc(CN2C(=O)c3cccnc3C2=O)ccc1OC,-8,5,6,2,27,6
Cc1ccc(-n2sc3ccccc3c2=O)cc1S(=O)(=O)N1CCCCC1,-31,2,39*,-1,30,18
Cn1c(CSCc2ccc(Cl)cc2)nnc1SCC(=O)Nc1nc2ccccc2s1,1,-6,-1,-3,73*,-12
Cn1c(=O)c2c(ncn2CC(=O)N(Cc2ccccc2)c2ccccn2)n(C)c1=O,0,-3,0,4,-18,299*
SMILES,PvdQ inh,pCIP destab,HDAC3 inhib,GASC-1 inh,PHOSPHO1 block,SUMO Mot1 rescue
Cc1cc(C(=O)CSc2nnc(-c3cccnc3)n2-c2ccccc2)c(C)n1CC1CCCO1 (centres undefined),-8,-6,4,9,74*,3
c1ccc(CCc2nn3c(-c4ccncc4)nnc3s2)cc1,-10,-8,-2,-8,-21,-11
COc1ccc(CC(=O)N/N=C(\C)c2cccs2)cc1,3,1,-12,6,34,61
Cc1ccc(C(=O)O)cc1NS(=O)(=O)c1ccc2c(c1)oc(=O)n2C,-15,-18,-1,-2,28,14
COCCNC(=O)c1cc(-c2ccc3c(c2)OCO3)on1,-6,-16,-5,-5,69*,-10
COc1ccc(C(=O)CSc2nnc3ccccn23)cc1OC,-23,-2,1,-23,6,.
CCOC(=O)C1=C(CSc2nc(C)ccc2C#N)OC(N)=C(C#N)C1c1cccc(OC)c1OC (centres undefined),-1,-2,15,6,76*,54
CCO[C@@H]1OC(C(=O)NCc2ccccc2)=C[C@H](c2cn(C(C)=O)c3ccccc23)[C@H]1CCCO,11,2,4,-2,24,9
O=C(Nc1ccc(N2CCOCC2)cc1)c1cc(F)c(F)cc1Cl,-6,-7,.,-3,-8,5
COc1cc(C2c3[nH]c4ccccc4c3C[C@H]3C(=O)N(CCO)CC(=O)N23)cc(OC)c1OC (some centres undefined),-8,-4,-4,3,11,-8
CCn1c(COc2ccc(Cl)cc2)nnc1SCc1nc2ccccc2[nH]1,-15,-6,-1,-24,91*,-15
CC(C)(C)c1cn(-c2ccccc2)c(=S)[nH]1,0,-8,-7,-14,76*,10
COc1ccc(C(=O)NCCSCc2ccc(C)cc2)cc1,-12,-4,1,1,50,-6
CCOC(=O)c1nn(-c2ccc(F)cc2)c2nc(Nc3ccccc3)cc(=O)n12,-1,-3,3,11,7,71
Brc1ccc(CNCCCSc2ncccn2)cc1,5,-14,35*,-1,.,57
Cc1ccc(OCCCN(C)C)c(Br)c1,4,-7,1,5,42,0
Cc1ccccc1CS(=O)(=O)c1nnc([C@H](Cc2ccccc2)NC(=O)OC(C)(C)C)o1,-4,-4,46*,-6,11,-29
CCCCCCCCS(=O)c1sc2nc(C)cc(C)c2c1N (centres undefined),-3,-2,1,-1,94*,5
CCOc1ccc(C2C(C#N)=C(N)Oc3nc[nH]c(=O)c32)cc1OC (centres undefined),20,-18,-2,9,20,334*
CCOc1ccc(/C=N/n2nnnc2N)cc1O,-1,-17,.,-7,62*,11
CCOc1ccc(S(=O)(=O)N2CCN(Cc3ccc4c(c3)OCO4)CC2)cc1C,-2,-2,-3,4,22,328*
c1ccc(CCc2nn3c(Cn4cnc5ccccc54)nnc3s2)cc1,-11,-12,-23,4,69*,-10
Cc1ccc(C(C[N+](=O)[O-])c2c(-c3ccccc3O)[nH][nH]c2=O)cc1 (centres undefined),-18,-5,1,2,-13,272*
